TRAIL sens C8: caspase-8 TRAIL sensitization; NB7+C8 cells + TRAIL, ATPlite viability luminescence; inhibition (viability loss, TRAIL sensitization), % at 10 µM; 360,000 compounds, 1% hits;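 active = compounds causing at least 50% loss of cell viability in the single-dose screen, relative to plate controls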
SENP8 block-1: blocks the human protease SENP8. 330,000 compounds, 1.2% hits. inhibition, % at 10 µM. Q96LD8. purified SENP8, Z-RLRGG-aminoluciferin cleavage, luminescence; in the data active = inhibition above about 50%
SENP7 block: inhibitors of human SENP7 protease | Q9BQF6 | recombinant SENP7, Z-RLRGG-aminoluciferin luminescence, 40 min | inhibition, % at 5 µM | 330,000 compounds, 1.5% hits;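 active = inhibition above about 50% at the single test dose, limit read from the data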
SENP6 block: blocks the human protease SENP6; Recombinant SENP6 catalytic domain, aminoluciferin luminescence; inhibition, % at 10 µM; 330,000 compounds, 1.8% hits; AID 2599;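 active = inhibition above about 50% at the single tested dose, limit read from the data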
Target sequence (Q9GZR1 628-1112 limits assumed): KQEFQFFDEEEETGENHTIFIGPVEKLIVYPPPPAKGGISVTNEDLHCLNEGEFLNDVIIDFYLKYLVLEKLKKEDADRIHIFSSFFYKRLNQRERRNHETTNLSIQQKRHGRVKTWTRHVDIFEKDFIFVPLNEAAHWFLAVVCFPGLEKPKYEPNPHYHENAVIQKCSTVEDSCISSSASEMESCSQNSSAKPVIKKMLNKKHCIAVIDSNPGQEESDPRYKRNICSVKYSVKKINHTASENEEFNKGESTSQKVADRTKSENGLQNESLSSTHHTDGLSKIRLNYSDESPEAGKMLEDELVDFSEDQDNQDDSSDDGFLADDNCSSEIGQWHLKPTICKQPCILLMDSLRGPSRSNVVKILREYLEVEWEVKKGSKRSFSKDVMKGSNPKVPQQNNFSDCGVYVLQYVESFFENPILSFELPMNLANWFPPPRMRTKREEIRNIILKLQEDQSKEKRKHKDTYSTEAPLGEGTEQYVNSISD
PPC-1+TRAIL kill: kills PPC-1 cancer cells in the presence of TRAIL; PPC-1 cells + TRAIL, ATPLite viability luminescence; cell killing (% activity), % at 4 µM or 5 µM; 220,000 compounds, 0.41% hits; AID 1443;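 active = cell killing above 50% in the first pass at 4 µM, then a duplicate retest at 5 µM averaging 50% or more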
SENP8 block-2: SENP8 (human) protease inhibition. recombinant SENP8, Nedd8 substrate fluorescence. inhibition, % at 20 µM. 360,000 compounds, 0.64% hits. AID 602440; in the data active = inhibition mostly above about 40%, no sharp cut-off; inactive = mostly below about 27%
SENP8 confirm: confirmation of human SENP8 protease inhibitors; AID 488912; Recombinant SENP8, Z-RLRGG-aminoluciferin luminescence, 60 min; 6,200 compounds, 40% hits; inhibition, % at 12.5 µM; shares compounds with SENP7 block;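 active = mean inhibition across replicates above about 50%, limit read from the data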
SENP6 confirm: confirmation of human SENP6 protease inhibitors; shares compounds with SENP7 block; recombinant SENP6, Z-RLRGG-aminoluciferin luminescence; inhibition, % at 12.5 µM; 6,200 compounds, 58% hits; AID 488915
SENP7 confirm: confirmation of human SENP7 protease inhibitors | shares compounds with SENP7 block | recombinant SENP7, Z-RLRGG-aminoluciferin luminescence, 40 min | inhibition, % at 12.5 µM | 6,200 compounds, 69% hits
Casp3 SENP sel: selectivity test for SENP inhibitors: human caspase-3 inhibition. shares compounds with SENP7 block. purified caspase-3, Z-DEVD-aminoluciferin luminescence, 60 min. inhibition, % at 12.5 µM. 6,200 compounds, 60% hits. AID 488918;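 active = mean inhibition above about 50%, limit read from the data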
Target sequence (P42574 28-227 limits assumed): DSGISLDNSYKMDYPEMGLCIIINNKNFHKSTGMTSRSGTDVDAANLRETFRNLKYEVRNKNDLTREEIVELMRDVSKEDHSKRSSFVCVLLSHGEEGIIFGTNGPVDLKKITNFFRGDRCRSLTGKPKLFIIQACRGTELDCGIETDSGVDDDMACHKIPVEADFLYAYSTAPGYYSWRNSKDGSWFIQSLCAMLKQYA
SENP luc ctr: luminescence interference (SENP counter-screen). shares compounds with SENP7 block. Pre-incubated SENP8/Z-RLRGG-aminoluciferin, luciferase luminescence interference. inhibition, % at 12.5 µM. 6,200 compounds, 39% hits;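 active = mean inhibition above about 50% when retested at one dose, limit read from the data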
Numbers stand for hits. This is a sample that favours compounds with a hit; in the whole collection about 3% have one here.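 Rule for the calls, unless noted: active = mean inhibition above about 50% in the one-dose retest (limit read from the data); inactive = the rest.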

`CC1=NN(c2cccc(F)c2)C(=O)/C1=C/c1ccc(N(C)C)cc1` gave TRAIL sens C8 inactive, SENP8 block-1 inactive, SENP7 block inactive, SENP6 block inactive and SENP8 block-2 inactive.
`O=C(Nc1ncccc1Cl)c1ccc2c(c1)OCCO2` gave TRAIL sens C8 inactive, SENP8 block-1 inactive, SENP7 block inactive, SENP6 block inactive, PPC-1+TRAIL kill inactive and SENP8 block-2 inactive.
O=C1N/C(=C\c2ccccc2)c2ccccc21 was read as TRAIL sens C8 inactive, SENP8 block-1 inactive, SENP7 block inactive, SENP6 block inactive, PPC-1+TRAIL kill inactive and SENP8 block-2 inactive.
For N#Cc1cnc(=S)n(-c2cc(C(F)(F)F)cc(C(F)(F)F)c2)c1N the results were TRAIL sens C8 inactive and SENP8 block-2 inactive.
`CCOc1ccccc1OCC(=O)NNC(=O)Cn1cnc2c1c(=O)n(C)c(=O)n2C` gave TRAIL sens C8 inactive, SENP8 block-1 inactive, SENP7 block inactive, SENP6 block inactive, PPC-1+TRAIL kill inactive and SENP8 block-2 inactive.
Screening NC(=O)c1ccccc1OCC(=O)Nc1ccc(Cl)c(Cl)c1 returned TRAIL sens C8 inactive, SENP8 block-1 inactive, SENP7 block inactive, SENP6 block 52, PPC-1+TRAIL kill inactive, SENP8 block-2 inactive, SENP8 confirm inactive, SENP6 confirm inactive, SENP7 confirm 64, Casp3 SENP sel inactive and SENP luc ctr inactive.
For CCn1ccnc1CNC(=O)c1ccc2oc(C(C)C)nc2c1 the results were TRAIL sens C8 inactive, SENP8 block-1 inactive, SENP7 block inactive, SENP6 block inactive and SENP8 block-2 inactive.
`O=C(CN1C(=O)NC2(CCCC2)C1=O)OCc1c(F)cccc1Cl` gave TRAIL sens C8 inactive, SENP8 block-1 inactive, SENP7 block inactive, SENP6 block inactive and SENP8 block-2 inactive.
`CN1C[C@@H]2[C@@H]3C(=O)N(Cc4ccccc4)C(=O)[C@@H]3[C@](C)(C1=O)N2C(=O)c1ccc(Br)cc1` gave TRAIL sens C8 inactive and SENP8 block-2 inactive.
`O=Cc1ccc(OC(=O)/C=C/c2ccccc2)cc1` gave TRAIL sens C8 inactive, SENP8 block-1 inactive, SENP7 block inactive, SENP6 block inactive and SENP8 block-2 inactive.
`CCN(CC(=O)Nc1c(F)cccc1F)C(=O)C1=COCCO1` gave TRAIL sens C8 inactive, SENP8 block-1 inactive, SENP7 block inactive, SENP6 block inactive and SENP8 block-2 inactive.
CC1CCN(C(=O)c2cc3c(ccc4ccccc43)o2)CC1 was read as TRAIL sens C8 inactive, SENP8 block-1 89, SENP7 block 90, SENP6 block 93, SENP8 block-2 inactive, SENP8 confirm 89, SENP6 confirm 90, SENP7 confirm 98, Casp3 SENP sel 78 and SENP luc ctr 76.
CCCCn1c(N)c(N(CCC(C)C)C(=O)C2CCCC2)c(=O)[nH]c1=O was read as TRAIL sens C8 inactive, SENP8 block-1 inactive, SENP7 block inactive, SENP6 block inactive and SENP8 block-2 inactive.
CC1NS(=O)(=O)c2cc([N+](=O)[O-])ccc21 (stereo not given) was read as TRAIL sens C8 inactive and SENP8 block-2 inactive.
Screening COc1ccc(-c2nc(-c3ccc(C(=O)O)cc3)no2)cc1 returned TRAIL sens C8 inactive, SENP8 block-1 97, SENP7 block 95, SENP6 block 98, SENP8 block-2 inactive, SENP8 confirm 98, SENP6 confirm 98, SENP7 confirm 102, Casp3 SENP sel 86 and SENP luc ctr 97.
For Cc1ccc(COc2ccc(/C=N/O)cc2)cc1 the results were TRAIL sens C8 inactive, SENP8 block-1 inactive, SENP7 block 57, SENP6 block 70, PPC-1+TRAIL kill inactive, SENP8 block-2 inactive, SENP8 confirm 71, SENP6 confirm 70, SENP7 confirm 86, Casp3 SENP sel inactive and SENP luc ctr inactive.
Screening COC(=O)c1c(C(=O)OC)c2c(-c3ccccc3)cc3cccc1n32 returned TRAIL sens C8 inactive and SENP8 block-2 inactive.
For O=C(/C=C/c1ccccc1)Nc1cccnc1Cl the results were TRAIL sens C8 inactive, SENP8 block-1 66, SENP7 block inactive, SENP6 block 74, SENP8 block-2 inactive, SENP8 confirm 69, SENP6 confirm 60, SENP7 confirm 90, Casp3 SENP sel 84 and SENP luc ctr 73.
For Cc1ccc(/C=C/c2nnc(-c3ccccc3)o2)cc1 the results were TRAIL sens C8 inactive, SENP8 block-1 76, SENP7 block inactive, SENP6 block 86, PPC-1+TRAIL kill inactive, SENP8 block-2 inactive, SENP8 confirm inactive, SENP6 confirm 63, SENP7 confirm 89, Casp3 SENP sel 80 and SENP luc ctr inactive.
Screening CN(C(=O)c1cccs1)C1(C)CCS(=O)(=O)C1 (stereo not given) returned TRAIL sens C8 inactive, SENP8 block-1 inactive, SENP7 block inactive, SENP6 block inactive and SENP8 block-2 inactive.
COc1cccc(NC(=O)c2csc3c2CCCC3)c1 was read as TRAIL sens C8 inactive, SENP8 block-1 54, SENP7 block 62, SENP6 block 68, PPC-1+TRAIL kill inactive, SENP8 block-2 inactive, SENP8 confirm 59, SENP6 confirm 59, SENP7 confirm 87, Casp3 SENP sel inactive and SENP luc ctr inactive.
Screening COC(=O)[C@@H](Cc1c[nH]c2ccccc12)NC(=O)c1ccc2c(c1)OCO2 returned TRAIL sens C8 inactive, SENP8 block-1 53.2, SENP7 block 64.6, SENP6 block 59.2, SENP8 block-2 inactive, SENP8 confirm inactive, SENP6 confirm inactive, SENP7 confirm 83.1, Casp3 SENP sel 67.0 and SENP luc ctr 67.9.
`CCn1ccc(C(=O)Nc2ccccc2Cl)n1` gave TRAIL sens C8 inactive, SENP8 block-1 inactive, SENP7 block 50.5, SENP6 block 52.9, PPC-1+TRAIL kill inactive, SENP8 block-2 inactive, SENP8 confirm inactive, SENP6 confirm inactive, SENP7 confirm 75.6, Casp3 SENP sel 72.1 and SENP luc ctr 56.4.
`COc1ccc(C(=O)Nc2ccccc2C(=O)NC(Cc2c[nH]c3ccccc23)C(=O)O)cc1` (stereo not given) gave TRAIL sens C8 inactive, SENP8 block-1 inactive, SENP7 block inactive, SENP6 block inactive, PPC-1+TRAIL kill inactive and SENP8 block-2 inactive.

Compound activity as filed in PubChem BioAssay.
